Structures are written as SMILES. In all, about 1,500 compounds went through this assay and about 460 (31%) were called active.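 How the source made its calls: active means viability at or below 80% at any tested concentration, marking the compound as toxic; inactive means the rest.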 Only a sample is shown. Entries with a potency or affinity are not part of this list.

The experiment is described as follows: THP-1 cell cytotoxicity, dose response, cytotoxicity control for Vif-APOBEC3G degradation inhibitor project, THP-1 cells (AID 1117359). The following applies: THP-1 viability, CellTiter-Glo luminescence, 72 h; series mostly up to 40 µM.
As for `CC1CCC/C(=C\Nc2ccc(O)cc2)C1=O` (centres undefined), the molecule was called inactive.

In the case of `CCC1CCC2(CC1)NC(=O)N(CC(=O)Nc1ccc(OC)c(Cl)c1)C2=O` (centres undefined), the outcome was inactive.

Regarding `C=C(C)C(=O)Nc1cccc(C2=NOC3(C2)C[C@H](C(N)=O)N(C(=O)COc2ccc(Cl)cc2)C3)c1` (some centres undefined), the molecule was called inactive.

Turning to `Cc1nc2nc(-c3ccco3)nn2c(C)c1Cl`, the call was inactive.

In the case of `O=S(=O)(O)c1cc(O)c2ccc(Nc3ccccc3)cc2c1`, the call was inactive.

Take `CC(=O)Nc1ccc(N=Nc2ccccc2)cc1`: the result was inactive.

Regarding `CCn1c(SC(C)C(=O)O)nc2sc3c(c2c1=O)CCC3` (centres undefined), the molecule was classed as inactive.

`COc1ccc(N/N=C(\C#N)C(=N)SCc2ccccc2)cc1`: the result was inactive.

On to `CC(=O)c1ccccc1NC(=O)COC(=O)CN1C(=O)C2CCCCC2C1=O` (centres undefined), for which the call was inactive.

`Cc1cc2cc3c(=O)[nH]c(=O)nc-3n(CC(O)C(O)C(O)CO)c2cc1C` (centres undefined): the call was inactive.

Take `CN(CCO)CC(O)CN(c1ccccc1)c1ccccc1` (centres undefined): the call was inactive.

As for `Oc1cc2c(cc1O)[C@H]1c3ccc(O)c(O)c3OC[C@@]1(O)C2`, the outcome was inactive.

Turning to `C(=C\c1ccco1)/c1ccc2ccccc2n1`, the molecule was classed as inactive.

Consider `O=C(O)c1ccc(-n2cccc2/C=C2/NC(=O)N(c3cccc(Cl)c3)C2=O)cc1`, for which the call was inactive.

Take `O=C(O)c1ccc(-n2cccc2/C=C2/NC(=O)N(c3ccccc3)C2=O)cc1`: the molecule was called inactive.

With `COc1ccc(CCN2CC(C(=O)NCC(c3ccccc3)N(C)C)CC2=O)cc1OC` (centres undefined), the molecule was called inactive.

Turning to `CN1CCN(C(=O)c2ccc(N(C)S(=O)(=O)c3cccs3)cc2)CC1`, the molecule was called inactive.

Turning to `COC1=CC(=O)C(C2CC(=O)c3c(O)cc(O)cc3O2)=CC1=O` (centres undefined), the outcome was inactive.

In the case of `Cc1c(O)cc2c(c1O)C(=O)CC(c1ccc(O)cc1)O2` (centres undefined), the call was inactive.

Take `C(=N\Nc1nncn1/N=C/c1ccco1)/c1ccco1`: the call was inactive.

In the case of `Cn1c(=O)c2c(ncn2CC(=O)N/N=C/C=C/c2ccco2)n(C)c1=O`, the outcome was inactive.

For the molecule `Cn1c2ccccc2c2ccc3c(c21)C(=O)C=CC3=O`, the molecule was classed as inactive.

With `COc1ccc(N2CCN(CC(=O)c3c(C)n(C)c4ccc(OC)cc34)CC2)cc1`, the call was inactive.

In the case of `COc1ccc2[nH]c(C(=O)O)c(CCN3C(=O)c4cccc([N+](=O)[O-])c4C3=O)c2c1`, the molecule was called inactive.

Regarding `Cc1ccc(N=Nc2ccc(N)cc2C)c(S(N)(=O)=O)c1`, the molecule was called inactive.

Consider `O=C1CNC(=O)/C1=C/c1ccc(Br)cc1`, for which the molecule was classed as inactive.

Turning to `O=C(COC(=O)c1ccc(O)cc1O)NNC(=O)c1cccs1`, the call was inactive.

On to `CC[n+]1ccc(C)c2cc(P(=O)(c3ccccc3)c3ccccc3)ccc21`, for which the outcome was inactive.

As to `Cc1ccc(S(=O)(=O)n2ccc(=O)[nH]2)cc1`, the outcome was inactive.

As for `O=C(CCS(=O)(=O)c1ccc(Br)cc1)NC1CCCC1`, the molecule was called inactive.

For the molecule `Cc1cc(NS(=O)(=O)c2cc(Cl)sc2Cl)no1`, the molecule was classed as inactive.

As for `Cc1cc(O)cc(O)c1C(=O)Cc1cnn(-c2ccccc2)c1`, the outcome was inactive.

As to `CCC1=C2CC[C@H]3C(=O)NC(=O)[C@H]3[C@H]2[C@@]2(Cc3ccccc3)C(=NCC(=O)OC)OC(=O)N2C1=O`, the outcome was inactive.

With `CCN(CC)S(=O)(=O)c1cccc(NN=c2c(=O)c3ccccc3c2=O)c1`, the outcome was inactive.

As for `CCc1ccc2c(c1)cc(C)c1nnc(SCC(=O)Nc3cc(OC)c(OC)cc3C(=O)O)n12`, the molecule was called inactive.

For the molecule `COC/C=C/C1=CC2=CC(=O)C(C)(OC(=O)c3cnc4ccccc4n3)C(=O)C2=CN1c1ccccc1` (centres undefined), the outcome was inactive.

With `Nc1ccc2c(O)cc(S(=O)(=O)O)cc2c1`, the outcome was inactive.

Take `CCOC(=O)C1CCN(c2ncnc3cc(OC)c(OC)cc23)CC1`: the call was inactive.

Consider `O=C(O)C1OC(Oc2c(-c3ccc(O)c(O)c3)oc3cc(O)cc(O)c3c2=O)C(O)C(O)C1O` (centres undefined), for which the outcome was inactive.

In the case of `COC(=O)C1=C(O)/C(=C\c2ccc(CNC(=O)C(=O)Nc3ccc(C)cc3)o2)N=C1C`, the molecule was called inactive.

On to `CC(Sc1nnc(C2CC2)n1C)C(=O)Nc1ccc(N2CCOCC2)cc1` (centres undefined), for which the outcome was inactive.

As to `CC1=C(C#N)C(=O)N(C2CCS(=O)(=O)C2)C(=O)/C1=C\c1ccco1` (centres undefined), the result was inactive.

`O=C1c2ccccc2C(=O)N1/N=C/c1ccc(O)c(O)c1O`: the molecule was classed as inactive.

In the case of `Nc1ccc(Nc2ccccc2)c(S(=O)(=O)O)c1`, the result was inactive.

As for `Cc1ccc(NC(=O)COc2ccc(/C=N/NC(=O)CSCc3ccccc3)cc2)cc1`, the call was inactive.

Take `CCCCC1=CC2=CC(=O)C(C)(OC(=O)c3cnc4ccccc4n3)C(=O)C2=CO1` (centres undefined): the result was inactive.

Take `c1cnc(N2CCN(c3cnccn3)CC2)nc1`: the call was inactive.

As for `COc1ccc(CN2CCNC(=O)C2CC(=O)NC2CCCC2)cc1OC` (centres undefined), the molecule was classed as inactive.

Consider `CCN(CC)S(=O)(=O)c1ccc(C(=O)NCc2n[nH]c(=S)n2-c2ccccc2OC)cc1`, for which the molecule was classed as inactive.

`Cc1ccc2c(c1)NC(=O)c1cc([N+](=O)[O-])ccc1O2`: the molecule was called inactive.

Turning to `NS(=O)(=O)c1ccc(NC(=O)COC(=O)CC2Sc3ccccc3NC2=O)cc1` (centres undefined), the molecule was classed as inactive.

`CCOC(=O)c1ccc(NS(=O)(=O)c2ccc3oc(=O)[nH]c3c2)cc1`: the molecule was called inactive.

For the molecule `COC(=O)c1ccc(C(=O)OC)c(NC(=O)Cc2cccs2)c1`, the result was inactive.

`CC[C@H](C)[C@H](NC(N)=O)C(=O)NCCc1ccc(OC)cc1`: the molecule was called inactive.

Consider `COc1ccc(CCNC(=O)/C=C/c2ccco2)cc1`, for which the molecule was classed as inactive.

For `Nc1ccc(Oc2ncccn2)cc1`, the molecule was called inactive.

`CCOC(=O)c1[nH]nc(-c2c(O)cc(C)cc2O)c1-c1csc(C)n1`: the molecule was called inactive.

For the molecule `O=C(Nc1ccccc1)c1ccc(S(=O)(=O)N(CCO)CCO)cc1`, the molecule was called inactive.

Consider `CC(C)OCCCNC(=O)c1cccs1`, for which the molecule was classed as inactive.

Turning to `CC(C)CN1C(=O)c2ccc(C(=O)Nc3ccc(O)cc3C(=O)O)cc2C1=O`, the result was inactive.

In the case of `CS(=O)(=O)c1ccc(Cl)c(NC(=O)COC(=O)COc2ccc3c(c2)CCC3)c1`, the molecule was called inactive.

`CCOc1ccc(NC(=O)CCS(=O)(=O)c2ccc(Br)cc2)cc1`: the molecule was classed as inactive.

Consider `Oc1ccc(N=Cc2sc3ccccc3c2Cl)cc1`, for which the molecule was classed as inactive.

`Cc1nccn1CC(=O)N/N=C/c1ccc(O)c(O)c1`: the result was inactive.

In the case of `Cc1ccsc1C=Nc1ccc(O)cc1`, the result was inactive.

For the molecule `NC(=S)N=Nc1c(O)cc(O)c2[nH]c(=O)ccc12`, the result was inactive.

Consider `Cc1n[nH]c(=S)n(NC(=O)/C=C/C(=O)Nn2c(=S)[nH]nc(C)c2=O)c1=O`, for which the result was inactive.

In the case of `CCN(CC)C(=O)NCc1c(C)cc(C)cc1C`, the call was inactive.

`CCOC(=O)C(=O)Cc1cccnn1`: the molecule was classed as inactive.

For the molecule `CC(=O)c1ccc(S(=O)(=O)Nc2cccc(-n3cnnn3)c2)cc1`, the molecule was classed as inactive.

For `CC1CCC(NC(=O)CCS(=O)(=O)c2ccc3c(c2)CCN3C(=O)C2CC2)CC1` (centres undefined), the call was inactive.

As to `CCc1ccc(-c2nc(SCC(=O)c3c(N)n(C4CC4)c(=O)[nH]c3=O)n[nH]2)cc1`, the result was inactive.

Turning to `COCCn1c(SCC(=O)N2CCC(C)CC2)nc2c([nH]c3ccccc32)c1=O`, the call was inactive.

Take `O=C(c1ccc2nc(-c3ccco3)c(-c3ccco3)nc2c1)N1CCN(c2ncccn2)CC1`: the result was inactive.

For the molecule `N#Cc1ccccc1S(=O)(=O)N1CCN(C(=O)CN2CCCC2c2cccs2)CC1` (centres undefined), the call was inactive.

As to `Cc1ccccc1OCC(=O)OCC(=O)c1ccc(OC(=O)c2ccccc2)cc1`, the result was inactive.

For `Cc1cc(C(=O)NNC(=O)CCC2CCCCC2)c(C)o1`, the result was inactive.

In the case of `COc1ccccc1OCC(=O)NCC1CCCN(Cc2cnn(C(C)C)c2)C1` (centres undefined), the molecule was called inactive.

Regarding `CCOc1ccc(N(CC(=O)NCCC2=CCCCC2)S(=O)(=O)c2ccccc2)cc1`, the result was inactive.

For the molecule `O=C(c1cc(COc2cccc3cccnc23)on1)N1CCC[C@H]1CO`, the molecule was classed as inactive.

Take `CC(Oc1cccc2cccnc12)C(=O)N/N=C/c1ccc2c(c1)OCO2` (centres undefined): the molecule was called inactive.

Take `CC(=O)Nc1ccc(NC(=O)CN(c2cccc(C(C)=O)c2)S(C)(=O)=O)cc1`: the result was inactive.

As to `COc1ccc(-n2c(Cc3cccn3C)nnc2SCC(=O)Nc2ccccc2)cc1`, the molecule was called inactive.

On to `Cn1c(N)c(C(=O)CCl)c(=O)n(Cc2ccccc2)c1=O`, for which the result was inactive.

Regarding `CCOC(=O)c1cc2c(n(-c3ccccc3)c1=O)CC(C)(C)CC2=O`, the outcome was inactive.

On to `O=C(O)c1cc(-c2ccccc2)on1`, for which the call was inactive.

With `CN1CCN(C(CNC(=O)c2ccc(Br)o2)c2ccc(F)cc2)CC1` (centres undefined), the molecule was classed as inactive.

For the molecule `CC(NC(=O)CSc1nnc2n1CCCCC2)c1ccccc1Cl` (centres undefined), the molecule was classed as inactive.

As to `COc1cc(CN2CCNC(=O)C2CC(=O)N(Cc2nccn2C)C(C)C)cc(OC)c1` (centres undefined), the result was inactive.
